# Statin myotox sup: suppressors of simvastatin-induced myotoxicity in C2C12 myotubes; hit rate 0.78% among 330,000; rescue of ATP level, % at 7.49 µM; ATP luminescence, 48 h; scaled: DMSO 0, geranylgeraniol control 100;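 active = mean ATP rescue above about 67%, or every replicate alone reaching that limit, limit read from the data, passing the limit was not always enough; inconclusive = no clear call, values can overlap the other calls; inactive = mean under the limit and some replicate under it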;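 note: myotubes were challenged with 10 µM simvastatin during compound exposure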
# DENV2 CPE rescue: DENV2-induced cell death inhibition. DENV2-infected cells, cytopathic effect rescue, plate reader. CPE inhibition, % at 9.99 µM. hit rate 1.7% among 350,000. AID 651640; in the data active = CPE inhibition above about 20%, passing the limit was not always enough; inconclusive = no clear call, values can overlap the other calls; tested in BHK-21 cells;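 note: 0% = median of neutral control wells and 100% = median of positive control wells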
# miR122 inh: miR-122 inhibition in Huh7 cells | AID 602342 | Huh7 miR-122 Renilla luciferase sensor, 48 h; neutral wells = 0, positive control = 100 | activation (reporter increase), % at 12.5 µM | hit rate 0.3% among 340,000;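 active = mean replicate activation score at least 90 and every replicate individually at or above 90; inconclusive = only one of the two criteria met; inactive = neither criterion met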;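 note: higher luciferase means less miR-122 activity so hits act as miR-122 inhibitors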
# PGC1a acetyl inh: PGC1a acetylation modulation, inhibitor mode. U2OS PGC1a acetylation, AlphaScreen anti-acetyl-lysine; with virally co-expressed GCN5 acetyltransferase. inhibition, % at 15.6 µM. hit rate 0.17% among 350,000;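 active = every replicate shows inhibition of at least 40%; inconclusive = mean inhibition at least 40% but some replicate below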;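 note: 0% = neutral control wells and 100% = positive control wells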
# PvdQ inh: P. aeruginosa PvdQ acylase inhibition. AID 488965. purified PvdQ acylase, fluorescence plate reader. inhibition, % at 10 µM. hit rate 0.063% among 340,000; in the data active = inhibition above about 30%, passing the limit was not always enough; inconclusive = no clear call, values can overlap the other calls;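 note: 0% = vehicle neutral wells and 100% = reference inhibitor wells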
# * hit, by the source's call; ? = inconclusive; . = no result shown; ! = a repeat was not active; [ ] = remark or other dose. In the library only some 2.2% were active in any assay of this set; here they are far more common.
SMILES,Statin myotox sup,DENV2 CPE rescue,miR122 inh,PGC1a acetyl inh,PvdQ inh
COc1ccccc1-c1ccc([C@@H]2[C@@H](CO)N3CCCCN(Cc4ccncc4)C[C@H]23)cc1,-2,26*,10[16.7 µM],-5,.
CCCNC(=O)C[C@H]1CC[C@@H]2[C@H](COc3ccc(NC(=O)c4cccs4)cc3C(=O)N2C)O1,3,-10,14[16.7 µM],-1,.
C[C@H](CO)N1C[C@H](C)[C@@H](CN(C)S(=O)(=O)c2ccc(Cl)cc2)OCCCC[C@H](C)Oc2ccc(NC(=O)Nc3ccc(C(F)(F)F)cc3)cc2C1=O,.,36*,-4[16.7 µM],-9,.
O=C(C1CCCCC1)N1CC2(C1)[C@@H](c1ccccc1)[C@@H](CO)N2Cc1nccs1,.,28*,.,.,.
O=C(NC1CCCCC1)[C@@H]1[C@@H](CO)[C@@H]2Cn3c(cccc3=O)[C@H]1N2Cc1cccnc1,-2,136*,.,.,.
COc1ccc(-c2ccc([C@H]3[C@@H](CO)N4CCCCN(C(=O)NC(C)C)C[C@H]34)cc2)cc1,-1,31*,-4[16.7 µM],4,.
CCc1nc2c(OCc3ccc(Cl)cc3)cccn2c1N(C)C(=O)c1ccccc1F,-42,10,1,-5,.
C[C@@H]1CN([C@H](C)CO)C(=O)c2cc(NS(C)(=O)=O)ccc2O[C@@H](C)CCCCO[C@H]1CN(C)S(=O)(=O)c1ccc(Cl)cc1,-17,-7,-1[16.7 µM],3,.
CCS(=O)(=O)Nc1ccc2c(c1)C(=O)N(C)[C@@H]1CC[C@H](CC(=O)NC3CCCCC3)O[C@H]1CO2,7,76*,4[16.7 µM],2,.
Cc1ccc(C)c(S(=O)(=O)Nc2ccc3scnc3c2)c1,-17,.,158*,-10,-14
COc1ccc(NC(=O)COC(=O)c2c(C)noc2C)cc1Cl,-2,39*,-9,-28,.
O=C(Cn1nnc(-c2ccncc2)n1)N(C1CCCCC1)C1CCCCC1,124*,.,-3,-19,-7
CC(=O)N1[C@H](C(=O)N(C)C)[C@@H](CO)[C@@H]2Cn3c(ccc(-c4ccccc4F)c3=O)[C@@H]21,10,34*,.,.,.
CCN(CC)CCCNC(=S)N1CCn2c(nc3ccccc32)C1,1,.,7,6,-4
COc1ccc(S(=O)(=O)Nc2ccc3c(c2)CC(=O)N([C@H](C)CO)C[C@H](C)[C@H](CN(C)Cc2ccc(Cl)c(Cl)c2)O3)cc1,-9,?,8[16.7 µM],-15,.
COC(=O)C[C@H]1CC[C@H]2[C@H](COc3ccc(NS(=O)(=O)c4ccc(F)cc4)cc3C(=O)N2C)O1,13,-3,-37[16.7 µM],-1,.
C[C@@H]1CN([C@@H](C)CO)C(=O)CCCn2cc(nn2)CO[C@@H]1CN(C)S(=O)(=O)c1ccc2c(c1)OCCCO2,-10,?,-2[16.7 µM],-4,.
O=C(NC1CCS(=O)(=O)C1)c1cccc(S(=O)(=O)N2CCCCC2)c1 (stereo not given),.,.,-2,9,-5
O=C1CCCCN1CC(=O)N1CCCC(Nc2ccc(F)c(F)c2)C1 (stereo not given),-1,11,-2,15,-15
O=C(c1ccccc1)c1nc[nH]c1C(=O)Nc1ccccn1,120*,.,0,2,-15
COc1ccccc1-c1ccc2c(c1)O[C@H](CN(C)C(=O)Nc1cccc(F)c1)[C@@H](C)CN([C@H](C)CO)S2(=O)=O,-16,-3,-1[16.7 µM],6,.
CCCC#Cc1ccc2c(c1)[C@H]1[C@H](CCN1S(=O)(=O)c1cn(C)cn1)[C@H](CO)N2,.,65*,.,-8,.
C[C@@H]1CN([C@@H](C)CO)C(=O)c2cc(NC(=O)Cc3ccccc3)ccc2O[C@@H](C)CCCCO[C@@H]1CN(C)CC1CCCCC1,.,26*,-12[16.7 µM],-5,.
CC(=O)Nc1ccc2nc(NC(=O)c3ccc([N+](=O)[O-])o3)sc2c1,114*,-1,.,.,-9
C[C@@H]1CN([C@@H](C)CO)C(=O)c2cc(-c3cncnc3)cnc2O[C@H]1CN(C)C(=O)Nc1ccc2c(c1)OCO2,4,47*,5[16.7 µM],3,.
SMILES,Statin myotox sup,DENV2 CPE rescue,miR122 inh,PGC1a acetyl inh,PvdQ inh
CCC(=O)N1[C@H](CO)[C@@H](c2ccccc2)C12CN(Cc1ccccc1F)C2,.,1,.,-6,.
Cc1cccc(N2CCN(C(C(=O)NCc3ccccc3)c3ccc(F)cc3)CC2)c1C (stereo not given),.,59*,.,.,.
C=CCN1C(=O)[C@@]2(O[C@@H](CCn3cc([C@H](O)c4ccccc4)nn3)[C@H]([Si](C)(C)c3ccc(OC)cc3)[C@H]2C)c2cc(N3CCOC3=O)ccc21,.,42*,.,.,.
COc1ccccc1S(=O)(=O)N1CC[C@H]2[C@H](CO)Nc3ccc(Br)cc3[C@H]21,-11,-8,3[16.7 µM],8,.
COc1ccc(-c2ccc(C3[C@H]4CNC[C@@H]3N4C(=O)Nc3ccccc3F)cc2)cc1 (stereo not given in full),.,26*!,.,7,.
C[C@@H]1CCCCO[C@H](CN(C)S(=O)(=O)c2ccccc2)[C@@H](C)CN([C@H](C)CO)C(=O)c2cc(NC(=O)Nc3ccc4c(c3)OCO4)ccc2O1,.,91*,4[16.7 µM],2,.
COCC(=O)N1C[C@@H](C)[C@@H](OC)CN(C)C(=O)c2ccc(NC(=O)c3cc(C)on3)cc2OC[C@H]1C,-8,11,.,-3,.
C[C@H]1CN([C@@H](C)CO)S(=O)(=O)c2ccc(-c3ccc(F)cc3)cc2O[C@@H]1CN(C)C(=O)C1CCCCC1,16,52*,40[16.7 µM],3,.
CCOC(=O)C(C(=O)OCC)c1cc(Br)c2noc3c2c1C(=O)c1ccccc1-3,.,.,2,-5,-3
O=C(C[C@@H]1CC[C@H]2[C@@H](COC[C@@H](O)CN2S(=O)(=O)c2ccc(Cl)cc2)O1)NCCN1CCCC1,-10,23*,-3[16.7 µM],-5,.
C[C@@H]1CCC[C@]2(O[C@@H](CCO)C[C@@H](O)[C@@H]2O)O1,.,34*,-1,-7,-25
C[C@H](CO)N1C[C@H](C)[C@H](CN(C)S(=O)(=O)c2ccccc2)OCCCC[C@H](C)Oc2ccc(NC(=O)Nc3ccc(F)cc3)cc2C1=O,.,22*,-18[16.7 µM],-3,.
C[C@@H]1CCCCO[C@@H](CN(C)C(=O)NC2CCCCC2)[C@@H](C)CN([C@@H](C)CO)C(=O)c2cc(NC(=O)Nc3ccccc3)ccc2O1,.,45*,-5[16.7 µM],-3,.
C[C@H]1CCCCO[C@H](CN(C)S(=O)(=O)c2ccccc2)[C@@H](C)CN([C@@H](C)CO)C(=O)c2cc(NC(=O)Nc3ccc4c(c3)OCO4)ccc2O1,.,61*,-4[16.7 µM],-18,.
C[C@@H]1CN([C@@H](C)CO)C(=O)c2cc(-c3ccccc3)cnc2O[C@H]1CN(C)C(=O)C1CCOCC1,9,1,-7[16.7 µM],2,.
Cc1ccc(NC(=O)C2CCC2)cc1S(=O)(=O)N1CCCCCC1,9,-5,-5,-9,-5
CC(C)NC(=O)N1CC[C@H]2[C@@H]1c1cc(Br)ccc1N(C)[C@H]2CO,-3,?,2[16.7 µM],-28,.
CC(Oc1ccc(Cl)cc1Cl)C(=O)N(Cc1ccco1)C1CCS(=O)(=O)C1 (stereo not given),115*,.,-1,-3,-15
O=C(Cn1cccn1)N1CCCC(Nc2ccc(F)c(F)c2)C1 (stereo not given),5,27*,2,-4,-11
CC(C)NC(=O)N(C)C[C@@H]1Oc2ncc(-c3ccc(C(=O)N(C)C)cc3)cc2C(=O)N([C@@H](C)CO)C[C@@H]1C,-1,6,0[16.7 µM],0,.
O=C(C1CCCCC1)N1CC2(C1)[C@H](c1ccccc1)[C@@H](CO)N2Cc1nccs1,.,10,.,4,.
COCCn1c(C)cc(C(=O)COC(=O)c2ccccc2Br)c1C,6,-1,-3,.,-12

# Screens from PubChem.
